PubChem BioAssay (NCI)
This is part of a sample that, as a whole, favours compounds with a hit. Of some 79,000 tested, about 15% had one in any assay. Active and inactive are the calls of the source. No stated cut-off is given here; in the data, active means growth inhibition above about 70%; inactive means the rest.

Test: NCI Yeast Anticancer Drug Screen. Data for the wt1 strain (AID 149);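 further: 0% = growth of vehicle-treated wt1 cultures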
Details: S. cerevisiae wt1 strain (SPY 50644) growth inhibition; at 1.2 µM; stronger effect = higher value
Procedure, shortened: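 Yeast wt1 strain exposed to compounds; growth inhibition measured relative to vehicle-treated controls.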

Row | SMILES | growth inhibition
1 | Cc1cccc2c(C(O)CBr)cc(-c3ccc(Cl)cc3)nc12 (stereo not given) | -3% (inactive)
2 | CN(C)C[C@H]1CC[C@@H](CN(C)C)C1=O | 24% (inactive)
3 | CC1=C(SCCO)C(=O)c2ccccc2C1=O | -4% (inactive)
4 | COC(=O)CCNc1c2ccccc2nc2cccc([N+](=O)[O-])c12 | 79% (active)
5 | CC(/C=C/c1ccc2c(c1)OCO2)[N+](=O)[O-] (stereo not given) | 8% (inactive)
6 | COC(=O)C1=C(C)NC(C)=C(C(=O)OCCCN2CCC(c3ccccc3)(c3ccccc3)CC2)C1c1cccc([N+](=O)[O-])c1 (stereo not given) | -3% (inactive)
7 | CCOC(=O)c1cnc2c(C(F)(F)F)cccc2c1N=[N+]=[N-] | 10% (inactive)
8 | O=[N+]([O-])c1cc2no[n+]([O-])c2cc1N1CCCCC1 | -32% (inactive)
9 | COC(=O)c1ccc(NCC2=CC(=O)C=CC2=O)cc1O | -14% (inactive)
10 | CCCCCCCCNC(=O)C1=C(C)NC(C)=C(C(=O)NCCCCCCCC)C1 | 2% (inactive)
11 | S=C(Nc1ccc(Cl)c(Cl)c1)SCc1ccc2c(c1)OCO2 | 1% (inactive)
12 | O=S(=O)(CCCl)c1ccccc1Cl | 3% (inactive)
13 | Nc1ccccc1CC(O)C(=O)O (stereo not given) | 2% (inactive)
14 | CN(C)c1ccc(Sc2ccc3nc(N)nc(N)c3c2)cc1 | 15% (inactive)
15 | CC(C)C1=CCC2C(=C1)CCC1C(C)(C(=O)O)CCCC21C (stereo not given) (tested in a mixture with another compound) | 11% (inactive)
16 | Cc1ccc(S(=O)(=O)Oc2cc(Cl)c(Cl)cc2Cl)cc1 | -2% (inactive)
17 | CSC(=S)Nc1cc(C)ccn1 | -9% (inactive)
18 | CC(C)c1cc(C(C)C)c(O)c(C([O-])[O-])c1.CC(C)c1cc(C(C)C)c(O)c(C([O-])[O-])c1.CC(C)c1cc(C(C)C)c(O)c(C([OH2+])[OH2+])c1.CC(C)c1cc(C(C)C)c(O)c(C([OH2+])[OH2+])c1.[Cu+2].[Cu+2].[OH3+].[OH3+] | -2% (inactive)
19 | Cc1cc(I)ccc1N | -8% (inactive)
20 | CC(Br)C(=O)c1ccc2cc(Br)c3ccccc3c2c1 (stereo not given) | 0% (inactive)

Row | SMILES | growth inhibition
21 | O=C(Nc1ccccc1)OCCc1ccc(Cl)c(Cl)c1 | -4% (inactive)
22 | O=Cc1cccc2ccc3ccccc3c12 | -6% (inactive)
23 | O=[N+]([O-])CC(SCc1ccccc1)c1ccc2c(c1)OCO2 (stereo not given) | 23% (inactive)
24 | CC1(Cl)CC(O)C2(CC1Br)C1(C)OC1C1OC1(Br)C2(C)C (stereo not given) | 1% (inactive)
25 | Cc1cc(O)cc(O)c1N=Nc1ccc([N+](=O)[O-])cc1 | 12% (inactive)
26 | CCCCCCCCCCCCCC[N+](C)(CC(=O)[O-])Cc1ccccc1 (stereo not given) | -1% (inactive)
27 | CC1=NN(c2cccc(Cl)c2)C(=O)C1 | -13% (inactive)
28 | CC(=O)OCc1ccc(O)c(C=O)c1 | -26% (inactive)
29 | Cc1ccc2ccc3cccc4ccc1c2c34 | -2% (inactive)
30 | Cc1nc(-[n+]2nc(-c3ccncc3)nn2-c2ccccc2)sc1C | -1% (inactive)
31 | C(CCSC1=NCCN1)CSC1=NCCN1 (tested in a mixture with another compound) | -3% (inactive)
32 | CCCCCCCCCCC(=O)Cl | 9% (inactive)
33 | COC1C=COC2(C)Oc3c(C)c(O)c4c(c3C2=O)/C(=N/C2CCC(O)OC2C)C=C(NC(=O)/C(C)=C\C(=O)C2CC2C(O)C(C)C(O)C(C)C(OC(C)=O)C1C)C4=O (stereo not given) | 0% (inactive)
34 | S=c1[nH]nc(Nc2ccc(Cl)cc2)s1 | 1% (inactive)
35 | O=C1CSC(/C=C/c2ccccc2)N1c1ccc(-c2ccc(-n3c(-c4ccccc4)nc4ccccc4c3=O)cc2)cc1 (stereo not given) | -2% (inactive)
36 | O=C1C=CC(=O)N1c1ccc2c(c1)Cc1cc(NC(=O)C(F)(F)F)ccc1-2 | 6% (inactive)
37 | Brc1ccc(-c2cc3c(cc2C2SCCS2)OCO3)cc1 | -24% (inactive)
38 | Oc1ccc2ccccc2c1C(c1ccc(Cl)cc1)c1c(O)ccc2ccccc12 | 15% (inactive)
39 | C[CH2][Sn]([CH2]C)([O]C(=O)C(OC(C)=O)c1ccccc1)[O]C(=O)C(OC(C)=O)c1ccccc1 (stereo not given) | 0% (inactive)
40 | Cc1ccc2ccc(O)cc2c1 | -22% (inactive)
